Only some compounds are listed: those with a hit (about 10% of all), similar ones and a draw of the others.
MCF10A rerep = inducers of DNA re-replication in MCF 10A breast cells; AID 624296; 350,000 compounds, 2.9% hits; MCF 10A DNA re-replication, Hoechst nuclear intensity, 48 h; Potency, µM (titrated, usually from 46.1 µM), hits mostly activators; also: nearly all actives have a fitted effect of over 50% in size
Gal4-VP16 FLuc = Gal4-VP16 reporter inhibition counter-screen. 310,000 compounds, 3.5% hits. Potency, µM (highest dose often 53.6 µM), actives largely listed as inhibitors. Drosophila S2 Gal4-VP16 UAS-luciferase, luminescence, 20 h;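 also: Gal4-VP16 expression switched on by copper sulfate through the metallothionein promoter; nearly all actives have a fitted effect of over 50% in size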
SW480 rereplic = inducers of DNA re-replication in SW480 colon cancer cells; AID 624297; SW480 DNA re-replication, Hoechst DNA content imaging, 48 h; Potency, µM (series often up to 46.1 µM), actives largely listed as activators; 340,000 compounds, 1.8% hits; also: nearly all actives have a fitted effect of over 55% in size
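DNA re-replication was detected as more nuclei of elevated Hoechst intensity after 48 hr exposure to compound (23 nL pinned per well of 250 cells).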
RORgamma inh = inhibitors of mouse ROR gamma transcriptional activity | P51450 | Drosophila S2 Gal4-RORgamma UAS-luciferase reporter, 20 h | Potency, µM (highest dose often 53.6 µM), most hits filed as inhibitors | 310,000 compounds, 5.4% hits; also: nearly all actives have a fitted effect of over 60% in size
Target sequence (P51450 whole entry, looked up, the tested form may be a part): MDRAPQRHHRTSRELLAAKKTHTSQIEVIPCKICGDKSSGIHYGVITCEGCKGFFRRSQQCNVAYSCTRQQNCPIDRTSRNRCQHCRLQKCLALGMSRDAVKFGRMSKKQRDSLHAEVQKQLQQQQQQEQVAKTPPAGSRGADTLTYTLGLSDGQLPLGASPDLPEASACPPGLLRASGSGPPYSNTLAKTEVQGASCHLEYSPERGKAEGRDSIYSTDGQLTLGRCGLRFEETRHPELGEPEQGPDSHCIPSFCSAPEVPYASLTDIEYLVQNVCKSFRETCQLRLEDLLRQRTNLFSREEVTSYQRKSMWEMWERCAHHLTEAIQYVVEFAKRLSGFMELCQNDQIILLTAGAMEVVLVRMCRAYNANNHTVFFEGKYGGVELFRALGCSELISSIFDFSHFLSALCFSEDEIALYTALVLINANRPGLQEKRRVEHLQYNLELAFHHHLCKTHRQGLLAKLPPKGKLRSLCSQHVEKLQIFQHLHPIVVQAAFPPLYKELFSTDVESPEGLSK
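Using a luciferase readout, inhibitors were identified by reduced reporter activity in Drosophila cells coexpressing a copper-inducible Gal4–ROR gamma fusion and UAS-driven Photinus luciferase, incubated 20 hr after 700 uM copper sulfate.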
ELG1 repair inh = inhibitors of ELG1-dependent DNA repair in HEK293T cells. AID 504467. Potency, µM (titrated, usually from 46.1 µM), actives largely listed as inhibitors. 330,000 compounds, 2.3% hits. HEK293T ELG1-luciferase reporter, luminescence, 16 h; DNA damage induced by 5-fluorouridine; also: nearly all actives have a fitted effect of over 55% in size
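DMSO vehicle served as the neutral condition. Each well held 2,000 cells given 5-fluorouridine plus compound; after 16 hr at 37 °C/5% CO2, ONE-Glo was added and luciferase measured 30 min later.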
Each line names hits and unclear results; the compound was inactive in the other large screens; ! = not confirmed by another sample. Calls follow the shape of the dose curve; as a rule, active = well fitted curve in the direction sought with a large enough effect; inconclusive = small, poorly fitted or top-dose-only effect, or another doubt; inactive = no such curve, though single readings can be large; an effect the other way counts as inactive or inconclusive.

C=CCc1ccc(OCc2ccc(C(=O)Nc3ccc(NC(C)=O)cc3)o2)c(OC)c1	MCF10A rerep inconclusive, ELG1 repair inh inconclusive
S=C(Nc1ccccc1)N1CCCCCCC1	RORgamma inh inconclusive
O=C(NCCc1csc(-c2ccccc2)n1)c1ccc(Br)o1	none
Cc1ccc(C(=O)NN2C(=O)C3C(C2=O)C2C=CC3C23CC3)cc1 (stereo not given)	none
COc1ccc(OC)c(Nc2cc(C)nc3ccccc23)c1	MCF10A rerep inconclusive, ELG1 repair inh 21µM
COc1ccc(C(=O)N/N=C/c2c[nH]c3ccccc23)cc1	SW480 rereplic inconclusive, ELG1 repair inh inconclusive
COc1cc(/C=C2\SC(N)=NC2=O)ccc1O	MCF10A rerep inconclusive, Gal4-VP16 FLuc inconclusive, ELG1 repair inh 10µM
Cc1cccc(NC(=S)N=Nc2c(O)[nH]c3ccccc23)c1	MCF10A rerep 6.5µM, Gal4-VP16 FLuc 3.5µM, SW480 rereplic inconclusive, RORgamma inh 1.4µM
COC(=O)C1=CN(Cc2cccs2)C=C(C(=O)OC)C1c1cccc(Cl)c1	MCF10A rerep 7.3µM, SW480 rereplic inconclusive, RORgamma inh inconclusive, ELG1 repair inh inconclusive
COCCn1cnc2c1c(=O)n(CC(=O)OCC(=O)NCC(F)(F)F)c(=O)n2Cc1ccccc1	none
C=CCOc1ccccc1CN1CCC(Oc2ccc(C(=O)N3CCCCC3)cc2)CC1	RORgamma inh inconclusive
O=C(Nc1ccc2c(c1)OCO2)C1CC(=O)N(c2ccc(F)cc2)C1 (stereo not given)	none
Cc1ccc(NC2=C(N3CCCCC3)C(=O)c3ccccc3C2=O)cc1	MCF10A rerep 5.8µM, Gal4-VP16 FLuc inconclusive, SW480 rereplic 2.9µM
Cc1nnc(NC(=O)CS(=O)(=O)Cc2ccccc2)s1	MCF10A rerep inconclusive
COc1ccc(NC(=S)N2CCN(C(c3ccccc3)c3ccccc3)CC2)c(OC)c1	Gal4-VP16 FLuc inconclusive, RORgamma inh 5µM, ELG1 repair inh inconclusive
O=C(CN(C(=O)c1csnn1)c1cccc(C(F)(F)F)c1)NC1CCCC1	none
FC(F)Oc1ccc(NC(=S)NCc2ccccc2)cc1	Gal4-VP16 FLuc inconclusive, RORgamma inh 13µM
N=C1C(c2nc3ccccc3[nH]2)=C(O)CN1c1ccccc1	MCF10A rerep inconclusive, Gal4-VP16 FLuc inconclusive, SW480 rereplic inconclusive, RORgamma inh 14µM, ELG1 repair inh inconclusive
COc1ccc(-c2nc(CCNC(=O)c3cccs3)cs2)cc1	RORgamma inh inconclusive, ELG1 repair inh 21µM
Cc1ccc(NC(=S)NCCc2ccc(S(N)(=O)=O)cc2)c(C)c1	none (no result: Gal4-VP16 FLuc, RORgamma inh, ELG1 repair inh)
CCNc1nc(N)c(C(=C(C#N)C#N)c2ccccc2)s1	MCF10A rerep 20µM, SW480 rereplic inconclusive
CCCCCCCC/C=C\CCCCCCCC(=O)NCCc1ccc(O)c(O)c1	Gal4-VP16 FLuc 18µM!, RORgamma inh inconclusive
O=S(=O)(NCc1ccco1)c1ccc2c(c1)Cc1ccccc1-2	MCF10A rerep inconclusive, Gal4-VP16 FLuc 8.9µM, SW480 rereplic inconclusive, RORgamma inh inconclusive, ELG1 repair inh inconclusive
COc1ccc(C(=O)Nc2nc3nccc(-c4ccccc4)n3n2)cc1	none
CC(=O)Nc1ccc(NC(=O)CSc2nc3[nH]ncc3c(=O)n2-c2ccccc2)cc1	none
O=C(c1csnn1)N1CCC[C@@]2(CCN(c3ccccc3)C2)C1	none (no result: MCF10A rerep, SW480 rereplic, ELG1 repair inh)
COc1ccc([N+](=O)[O-])cc1NCc1ccccc1C	MCF10A rerep 5.8µM, SW480 rereplic inconclusive, ELG1 repair inh inconclusive
COCCN(CC(=O)Nc1cccc(C)c1C)C(=O)c1cc(-c2ccncc2)nc2ccccc12	ELG1 repair inh inconclusive (no result: Gal4-VP16 FLuc, RORgamma inh)
O=C(CSC(=S)N1CCCCC1)Nc1nc(-c2ccccc2)c(-c2ccccc2)o1	Gal4-VP16 FLuc inconclusive, RORgamma inh 5.6µM
Cc1cn([C@H](C(=O)NCCCCCCCCCCC(=O)N2CCNCC2)[C@@H](C)O)nn1	MCF10A rerep inconclusive, ELG1 repair inh inconclusive (no result: Gal4-VP16 FLuc, RORgamma inh)
CCN(CC)c1ccc(CNCc2cccs2)cc1	none
Cc1cc(C(=O)O)ccc1-c1ccc(/C=C2\NC(=O)N(Cc3ccccc3Cl)C2=O)o1	MCF10A rerep 2.3µM, SW480 rereplic inconclusive
NNc1nc(-c2ccccc2)nc(-c2ccccc2)c1Br	SW480 rereplic inconclusive (no result: Gal4-VP16 FLuc, RORgamma inh, ELG1 repair inh)
COc1ccc(N2CCN(c3ncnc4sc(C(=O)NCC5CCCO5)c(C)c34)CC2)cc1 (stereo not given)	MCF10A rerep inconclusive, ELG1 repair inh inconclusive
Cc1cc(SCC(=O)c2ccc(O)c(O)c2)n2nc(C)c(-c3ccccc3)c2n1	MCF10A rerep inconclusive, SW480 rereplic 7.31µM, ELG1 repair inh inconclusive
CCOc1ccc(-c2n[nH]c(C)c2Oc2ccccc2OC)c(O)c1	MCF10A rerep inconclusive, Gal4-VP16 FLuc 2.51µM, RORgamma inh 2.24µM
C/C(=N\NC(=O)c1ccccc1N)c1ccc(NC(=O)Cc2ccccc2)cc1	ELG1 repair inh inconclusive
CCc1nnc(NC(=O)C2CCC(CNc3c(N4CCCCC4)c(=O)c3=O)CC2)s1 (stereo not given)	SW480 rereplic inconclusive, ELG1 repair inh inconclusive
N#Cc1ccccc1NC(=O)COc1ccccc1C(=O)Nc1ccccc1	SW480 rereplic inconclusive, ELG1 repair inh 21µM (no result: Gal4-VP16 FLuc, RORgamma inh)
COCC(=O)Nc1nnc(-c2ccc(C(C)(C)C)cc2)s1	Gal4-VP16 FLuc inconclusive, RORgamma inh inconclusive, ELG1 repair inh inconclusive
COc1c2c(cc3ccc(=O)oc13)CCO2	SW480 rereplic inconclusive
CN(C)C(=O)c1ccc(-c2cncnc2NCCc2cnc[nH]2)cc1	none (no result: MCF10A rerep, SW480 rereplic, ELG1 repair inh)
CCN(CC)S(=O)(=O)c1ccc(C(=O)NC(=S)N(CCO)Cc2ccccc2)cc1	MCF10A rerep inconclusive, Gal4-VP16 FLuc 3.2µM, RORgamma inh 1.1µM
CC(=O)c1sc(N/N=C2\CC3CCC2(C)C3(C)C)nc1C (stereo not given)	MCF10A rerep 21µM
Cc1ccc(C(=O)N2N=C(c3ccc(Br)cc3)CC2c2ccccc2O)cc1 (stereo not given)	MCF10A rerep 18µM, Gal4-VP16 FLuc inconclusive, ELG1 repair inh inconclusive
CCCCc1ccc(NC(=O)COc2ccc(C(=O)Nc3ccccc3C)cc2)cc1	Gal4-VP16 FLuc 11µM, RORgamma inh inconclusive (no result: MCF10A rerep, SW480 rereplic)
COc1ccccc1N1C(=NC(=O)COc2ccccc2)SC2CS(=O)(=O)CC21 (stereo not given)	none
CCCCCC(=O)c1c(O)cc(OC)c(Cl)c1O	RORgamma inh inconclusive (no result: MCF10A rerep, SW480 rereplic, ELG1 repair inh)
CNc1nc(SC(C)C(=O)Nc2ccc(Cl)c(Cl)c2)nc(N2CCOCC2)n1 (stereo not given)	none
CC(C)(C)c1ccc(S(=O)(=O)Nc2ccc(C(=O)N3CCCC3)cc2)cc1	none
O=C(c1cc(-c2ccc(F)cc2)on1)N1CCCCCC1	ELG1 repair inh inconclusive
O=C(CCn1cnc2ccccc21)N/N=C/C=C/c1ccccc1	none
S=C(Nc1cccc(Cl)c1)N(CCCN1CCCC1)Cc1cccn1Cc1ccc(Cl)cc1	MCF10A rerep inconclusive, Gal4-VP16 FLuc inconclusive, RORgamma inh 18µM
O=C(NNC(=S)Nc1ccccc1)NNC(=S)Nc1ccccc1	none
CC(C)Nc1nc(NC(N)=S)nc(NC(C)(C)C)n1	MCF10A rerep inconclusive, Gal4-VP16 FLuc inconclusive, RORgamma inh 11.2µM
S=C(NCc1ccco1)Nc1ccc(Cl)cc1	Gal4-VP16 FLuc inconclusive, RORgamma inh 11µM, ELG1 repair inh inconclusive
CCCn1nnnc1NC(=O)COc1ccc(CC)cc1	Gal4-VP16 FLuc 11µM, RORgamma inh 10µM
O=C(C1CCN(S(=O)(=O)c2ccc(Cl)cc2)CC1)N1CCC1	none (no result: Gal4-VP16 FLuc, RORgamma inh)
Cc1cc(N=Cc2c(O)n(-c3cccc(C(F)(F)F)c3)c(=O)c3ccccc23)no1	ELG1 repair inh 9.2µM
CCc1ccc(OCc2ccc(C(=O)O)o2)cc1	Gal4-VP16 FLuc inconclusive, RORgamma inh 7.1µM, ELG1 repair inh inconclusive

Screening data deposited in PubChem BioAssay by National Center for Advancing Translational Sciences (NCATS).
